These results are taken from PubChem BioAssay AID463 (The Scripps Research Institute Molecular Screening Center, 2006).

Usually inhibition stands for the relative decrease from the control value, in per cent.

Each structure is given as a SMILES string. The whole screen tested about 56,000 compounds, of which about 710 (1.3%) were called active. The sample holds actives, similar compounds and a random draw of the others, so the mix is not that of the screen. A number with no mark means an inactive call.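 How the source made its calls: active means inhibition above the mean inhibition of all tested compounds plus 3 SD (cut at about 28% in these data); inactive means the rest.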

The test can be described thus: Jurkat cell viability reduction – Jurkat E6.1, 60K MLSMR library, cytotoxicity control, primary screen (AID 463). The note with it: Jurkat E6.1 viability, ATP luminescence, 48 h; at 4 µM; active compounds read high.
In the case of `COc1ccccc1-n1nnnc1S(=O)(=O)Cc1ccc(Cl)cc1`, the inhibition was 53.4% (active).

As to `CC(=O)Oc1ccc2c(C)c(CC(C)O)c(=O)oc2c1` (centres undefined), the inhibition was -1.3%.

For `Cc1ccc(S(=O)(=O)N2CCCC2CO)cc1` (centres undefined), the inhibition was -3.1%.

For `Cc1cccc(NC(=O)COc2ccccc2C)n1`, the inhibition is 8.1%.

As to `CC(=O)Nc1cccc(Oc2cc(C#N)c(C#N)cc2N2CCOCC2)c1`, the inhibition was 1.2%.

With `COc1ccccc1CNC(=O)C1CCN(S(C)(=O)=O)CC1`, the inhibition was -5.6%.

As for `CCc1ccc(N(CC)c2ncnc3nc[nH]c23)cc1`, the inhibition was 0.9%.

As for `COC(=O)COc1ccc(S(=O)(=O)Nc2ccc(NC(C)=O)cc2)cc1`, the inhibition is -9.6%.

As to `COC(=O)COc1ccc(S(=O)(=O)N2CCOCC2)cc1`, the inhibition is -6.6%.

In the case of `CCOC(=O)N1CCN(S(=O)(=O)c2ccc(C(=O)Nc3ccc(F)cc3F)cc2)CC1`, the inhibition was 84.2% (active).

For `O=C1N(Cc2ccc3c(c2)OCO3)c2ccccc2C1(O)c1c[nH]c2ccccc12` (centres undefined), the inhibition is -8.9%.

In the case of `CCNS(=O)(=O)c1ccc(NC(=O)Nc2cccc(OC)c2)cc1`, the inhibition is -3.7%.

`CCC(=O)Nc1ccc(C(=O)Nc2ccc3c(c2)C(=O)N(CC2CCCO2)C3=O)cc1` (centres undefined): the inhibition is -3.3%.

Regarding `CC(=O)Nc1ccc(S(=O)(=O)Nc2cccc(NC(=O)C(C)(C)C)c2)cc1`, the inhibition was 7.9%.

Take `CCOC(=O)CNC(=O)CSc1nnnn1-c1cc(C)ccc1C`: the inhibition is -1.2%.

On to `Cc1nc(CNS(=O)(=O)c2cccnc2)cs1`, for which the inhibition was 2.3%.

In the case of `CC1COC2C(O1)N(S(C)(=O)=O)CCN2S(C)(=O)=O` (centres undefined), the inhibition is -1.8%.

With `O=c1c2ccccc2nc(CSc2nnnn2-c2ccccc2)n1-c1ccccc1`, the inhibition is -1.7%.

As to `COc1ccc(CCN2C(=O)c3[nH]nc(-c4ccccc4O)c3C2c2ccc(C)cc2)cc1OC` (centres undefined), the inhibition was 11.1%.

As for `O=C(CSc1nc2c(cnn2-c2ccc(F)cc2)c(=O)[nH]1)N1CCCCCC1`, the inhibition is 2.5%.

Regarding `CN(Cc1ccccc1)C(=O)CCNC(=O)Cn1cnc2ccccc2c1=O`, the inhibition is 7.8%.

Consider `CC1CCN(C(=O)Cn2cc(C(=O)c3ccco3)c3ccccc32)CC1`, for which the inhibition was 2.8%.

Regarding `Cc1cc(NC(=O)CSCc2nc(-c3cccc(Cl)c3)oc2C)no1`, the inhibition is 0.8%.

Consider `O=C(Cn1cnc2c(cnn2-c2ccc(F)cc2)c1=O)NCCc1ccccc1`, for which the inhibition is -3%.

Consider `COc1ccc2[nH]c3ccc(OC)cc3c2c1`, for which the inhibition is -4.4%.

As for `Cc1ccccc1OCC(=O)Nc1ccc(N2CCN(C(=O)C(C)C)CC2)c(Cl)c1`, the inhibition was 30.2% (active).

In the case of `Nc1nonc1-c1nc2ccccc2n1Cc1ccc(F)cc1`, the inhibition is 20.3%.

Turning to `Cn1c(=O)[nH]c(=O)c2c1nc(CN1CCN(c3ccccc3F)CC1)n2CCc1ccccc1`, the inhibition was 0%.

Turning to `CCOC(=O)CSc1nnc(-c2cccc(Br)c2)o1`, the inhibition was -6.1%.

Regarding `CS(=O)(=O)N1CCN(C(=O)c2cc3ccccc3oc2=O)CC1`, the inhibition is -5.4%.

With `CCOc1ccc(-c2nnc3ccc(SC)nn23)cc1`, the inhibition is 0.4%.

Turning to `Cn1c(=O)cc(OCCCC(=O)N2CCN(Cc3ccc4c(c3)OCO4)CC2)c2ccccc21`, the inhibition was 1.1%.

For the molecule `C=CCn1c(CSc2nc3ccccc3s2)nnc1SCC(=O)NCc1ccco1`, the inhibition was 0.8%.

Take `CC(C)C1N=C2c3ccccc3N=C(SCC(=O)c3ccc(O)c(O)c3)N2C1=O` (centres undefined): the inhibition is 50.8% (active).

Turning to `COc1ccccc1N1CCN(C(=O)CN(Cc2ccc(Cl)cc2)S(C)(=O)=O)CC1`, the inhibition is 9.3%.

Turning to `Cc1oc(-c2ccccc2F)nc1CS(=O)(=O)CC(=O)NCCCN(C)C1CCCCC1`, the inhibition is 5%.

For the molecule `Cc1ccc(-c2noc(CSc3nnnn3-c3ccccc3)n2)cc1`, the inhibition was -2.2%.

Consider `COc1cccc(N2CCN(C(=O)C3CCCN(S(=O)(=O)c4cnc[nH]4)C3)CC2)c1` (centres undefined), for which the inhibition is 0.4%.

On to `CCN(CC)S(=O)(=O)c1cccc(C(=O)NCC(=O)OCC(=O)NCc2ccccc2)c1`, for which the inhibition is -5.9%.

As to `C=CCSc1nc2c(c(=O)[nH]1)C(C(C)C)C(C#N)=C(N)O2` (centres undefined), the inhibition is 0.8%.

As for `CC(C)Oc1ccc(C(=O)Nc2cc(=O)n(C)c(=O)n2C)cc1`, the inhibition is 2.6%.

`COc1cc(N=Cc2c(O)[nH]c3ccccc23)cc(OC)c1OC`: the inhibition was 63% (active).

As to `CCOC(=O)CSC1=C(C#N)C(c2sccc2C)CC(=O)N1` (centres undefined), the inhibition is 93.2% (active).

Consider `CCOc1ccc2nc(SC(CC)C(=O)Nc3cc(C)on3)sc2c1` (centres undefined), for which the inhibition is 1%.

As to `CC1CCCN(Cc2nc3c(c(=O)n(C)c(=O)n3C)n2CC(=O)c2ccccc2)C1` (centres undefined), the inhibition is 4.9%.

In the case of `Cc1cc(C)nc(NC(=O)Nc2ccccc2C(F)(F)F)n1`, the inhibition was 45.2% (active).

For the molecule `Cc1ccc2[nH]c(=O)c(COC(=O)c3ccccn3)cc2c1`, the inhibition is -6.3%.

In the case of `COCCNCCOCCOc1cccc(OC)c1`, the inhibition was 5.4%.

With `Cc1nnc(SCc2ccc(C(=O)c3ccc(Cl)cc3)o2)n1-c1ccccc1`, the inhibition was 2.9%.

In the case of `Cc1ccc(S(=O)(=O)C2(S(=O)(=O)c3ccc(C)cc3)CCCC2)cc1`, the inhibition is 84% (active).

For `CC(Nc1nc(N2CCCC2)nc2ccccc12)c1ccccc1` (centres undefined), the inhibition was 4.2%.

As to `COc1ccc(-n2nnc3c(=O)n(CC(=O)OCc4ccccc4)cnc32)cc1`, the inhibition is 7%.

`CCC(=O)c1ccc(OCC(O)CN2C(=O)NC(C)(C)C2=O)cc1` (centres undefined): the inhibition is -6.4%.

Turning to `COc1ccc(NC(=O)c2cccc(NC(=O)c3ccco3)c2)c(OC)c1`, the inhibition is -4.5%.

Take `C=CCNC(=O)CCCOc1cccc(C)c1`: the inhibition is 4.8%.

In the case of `COCCn1c(SCC(=O)Nc2cc(Cl)ccc2OC)nc2c(c1=O)SC(C)C2` (centres undefined), the inhibition was 6.8%.

`O=C(CSc1nnc(-c2cccs2)n1-c1ccccc1)NCc1ccco1`: the inhibition is -1.7%.

As for `CCCC(NS(=O)(=O)c1ccc(OC)cc1)C(=O)O` (centres undefined), the inhibition was 0.8%.

As to `O=C1CCCN1CCCNc1ncnc2c1[nH]c1ccccc12`, the inhibition is 2.2%.

Consider `CCc1nnc(NC(=O)C2CCCN2S(=O)(=O)c2ccccc2)s1` (centres undefined), for which the inhibition was 2.3%.

Regarding `Cc1nc2ccc(NC(=O)N3CCC(c4ccccc4)C3)cc2nc1C` (centres undefined), the inhibition was -3.3%.

Take `CCN(CC)C(=O)CSc1nnc(-c2ccc(S(=O)(=O)NCc3ccccc3Cl)cc2)o1`: the inhibition is -7.3%.

`CCCOC(=O)c1[nH]c2c(c1C)C(=O)CC(c1cc(OC)c(OC)c(OC)c1)C2` (centres undefined): the inhibition was 45.9% (active).

`CN(C)c1nc(N)nc(CSc2nnnn2-c2cccc3ccccc23)n1`: the inhibition is 66.2% (active).
